12-LOX inh = Primary qHTS assay for inhibitors of human arachidonate 12S-lipoxygenase (ALOX12): Round 2. purified 12hLO, xylenol orange hydroperoxide absorbance. Potency, µM (highest dose often 108 µM), hits mostly inhibitors. actives 1.1% (n = 580,000). AID 1671190, 2021
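Purified human 12hLO (150 nM final) in 25 mM Hepes, 0.01% Triton X-100, pH 7.0 was preincubated 15 min at room temperature with compound. Then 40 uM arachidonic acid was added, 30 min. Hydroperoxide was read by Fe-XO absorbance ratio 573/405 nm.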
S-ASM inh = Inhibitors of Secretory Acid Sphingomyelinase (S-ASM): qHTS | actives 0.006% (n = 340,000) | Potency, µM (titrated, usually from 57.5 µM), actives largely listed as inhibitors | Sphingomyelin phosphodiesterase (Homo sapiens), P17405 | placental ASM, HMU-PC fluorogenic substrate, 60 min
Target sequence (P17405 47-631 limits assumed): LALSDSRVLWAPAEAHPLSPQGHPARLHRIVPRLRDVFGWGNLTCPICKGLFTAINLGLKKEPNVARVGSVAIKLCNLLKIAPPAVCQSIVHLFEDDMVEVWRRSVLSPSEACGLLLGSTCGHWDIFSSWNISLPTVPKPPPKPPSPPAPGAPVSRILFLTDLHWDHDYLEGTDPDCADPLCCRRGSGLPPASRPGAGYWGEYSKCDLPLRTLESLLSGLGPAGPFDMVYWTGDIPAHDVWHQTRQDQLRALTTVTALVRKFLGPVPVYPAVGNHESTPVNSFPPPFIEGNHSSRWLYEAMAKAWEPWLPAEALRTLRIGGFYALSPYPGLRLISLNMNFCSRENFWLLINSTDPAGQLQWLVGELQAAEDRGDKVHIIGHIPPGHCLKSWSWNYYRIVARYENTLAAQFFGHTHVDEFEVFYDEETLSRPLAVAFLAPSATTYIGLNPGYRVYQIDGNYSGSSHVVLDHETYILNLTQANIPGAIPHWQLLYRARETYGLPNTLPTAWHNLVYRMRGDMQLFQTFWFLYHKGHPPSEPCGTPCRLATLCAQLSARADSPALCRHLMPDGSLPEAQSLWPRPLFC
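HMU-PC0 cleavage (9 uM final) by human placental ASM, 60 min at 37 °C following 10 min compound exposure at RT; stopped at pH 10, fluorescence Ex 386/Em 447 nm.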
CCT chaperon mod = High-Throughput Screening for Modulators of Cytosolic Chaperonin Activity. AID 651819, 2012. actives 0.3% (n = 360,000). purified chaperonin ATPase assay, HTRF ADP detection, 30 min. activity change, % (no concentration beside the values), hits read low; in the data active means activity change below about -30%
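First, chaperonin was dispensed at 40 nM or 20 nM final depending on batch activity. Next, compounds were pinned at 76 uM and ATP added at 10 uM. After 30 min at 37 °C, ADP detection reagents ran 30 min at ambient temperature.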
Mm-Cpn inhibitor = Inhibitors of TCP-1 ring complex (TRiC) of Methanococcus maripaludis (MmCpn): qHTS. actives 0.031% (n = 330,000). Potency, µM (series often up to 76.9 µM), hits mostly inhibitors. purified Mm-Cpn ATPase, ADP Transcreener TR-FRET; further: nearly all actives have a fitted effect of over 80% in size
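Reaction buffer contained 30 mM Tris pH 7.4, 100 mM KCl, 5 mM MgCl2 and 1 mM DTT. Mm-CPN (25 nM final) hydrolysed 10 uM ATP over 30 min at 37°C; ADP was read by HTRF.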
PINK1 modulator = A Quantitative High throughput Screen to Identify Chemical Modulators of PINK1 Expression; PINK1 immunofluorescence, high-content cytometry, 24 h; Potency, µM (top dose mostly 76.6 µM), most hits filed as activators; actives 0.2% (n = 410,000); AID 624263, 2012; active means well fitted activation curve with a large enough effect; inconclusive means small, poorly fitted or top-dose-only effect; cell line not stated here; further: nearly all actives have a fitted effect of over 65% in size
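Stable cell line treated 24 h with compounds at 5 concentrations (CCCP controls), then fixed and immunostained for PINK1 plus nuclear and cell stains; PINK1 immunofluorescence quantified by laser-scanning microplate cytometry.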
p53 reactivator = qHTS assay for re-activators of p53 using a Luc reporter; Potency, µM (series often up to 92.2 µM), actives largely listed as activators; actives 0.063% (n = 320,000); AID 504706, 2011; H1299 p53-A138V BP100-luciferase reporter, luminescence, 24 h; further: nearly all actives have a fitted effect of over 45% in size
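H1299 (p53-null), stable ts p53-A138V + BP100-Luc; 1000 cells/well, Opti-MEM/10% FBS; cpd 4 pt, 1:5; 24 h, 37 deg C, 5% CO2; detection reagent 10 min RT; luminescence.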
Large screens that a line does not name were inactive. The list is not random: actives were taken first. Their share in the collection is about 1.4%. Unless noted, the call rests on the fitted dose curve; in most records, active means well fitted curve in the direction sought with a large enough effect; inconclusive means small, poorly fitted or top-dose-only effect, or another doubt; inactive means no such curve, though single readings can be large; an effect the other way counts as inactive or inconclusive.

CN1C(=O)C(C2(O)C(=O)N(Cc3ccccc3)c3cc(Br)ccc32)c2ccccc21 (centres undefined)	none (no result: S-ASM inh, CCT chaperon mod, Mm-Cpn inhibitor, PINK1 modulator, p53 reactivator)
CC(C)=CCC1(CO)CCCN(C(=O)CCN2CCCCCC2=O)C1 (centres undefined)	none (no result: S-ASM inh, CCT chaperon mod, Mm-Cpn inhibitor, PINK1 modulator, p53 reactivator)
Cc1[nH]c2ccccc2c1C(=O)COC(=O)CNS(=O)(=O)/C=C/c1ccccc1	none (no result: S-ASM inh, CCT chaperon mod, Mm-Cpn inhibitor, PINK1 modulator, p53 reactivator)
CCS(=O)(=O)CCSCCS(=O)(=O)CC	none (no result: S-ASM inh, CCT chaperon mod, Mm-Cpn inhibitor, PINK1 modulator, p53 reactivator)
CSc1nsc(SCC(=O)Nc2ccc(O)c(C(=O)O)c2)n1	12-LOX inh 39.8µM
COc1ccc(C2=NN(C(=O)Cn3cnc4sccc4c3=O)C(c3ccco3)C2)cc1 (centres undefined)	none (no result: S-ASM inh, CCT chaperon mod, Mm-Cpn inhibitor, PINK1 modulator, p53 reactivator)
C#CCn1cc(/C=N/Nc2nc3ccccc3[nH]2)c2ccccc21	12-LOX inh inconclusive, p53 reactivator 14µM
COc1cc(/C=C2\CC/C(=C\c3cc(OC)c(OC)c(OC)c3)C2=O)cc(OC)c1OC	none
Cn1c(N/N=C/c2c[nH]c3ccccc23)nc2ccccc21	12-LOX inh 45µM
COc1ccc(-c2c(C#Cc3ccsc3)c3cc(Br)ccc3n2C)cc1	none
CC(C)Oc1cccc(C(=O)NC(=S)Nc2ccc3c4c(cccc24)CC3)c1	12-LOX inh 17.8µM
COc1ccc(Nc2nc(C)c(C(C)=O)s2)cc1	12-LOX inh 45µM (no result: S-ASM inh, Mm-Cpn inhibitor, p53 reactivator)
CC(C)n1nnc2cc(C(=O)N(C)CC(=O)Nc3cccc(C#N)c3)ccc21	none (no result: S-ASM inh, CCT chaperon mod, Mm-Cpn inhibitor, PINK1 modulator, p53 reactivator)
COc1cc(OC)cc(C(=O)NC(=S)Nc2ccc3c4c(cccc24)CC3)c1	12-LOX inh inconclusive, PINK1 modulator inconclusive
O=C(CSc1ccc2c(c1)OCCCO2)Nc1ccccc1	none (no result: S-ASM inh, CCT chaperon mod, Mm-Cpn inhibitor, PINK1 modulator, p53 reactivator)
COc1ccc(OC)c(C2CC(=O)N3CN(c4cccc(Cl)c4)CSC3=C2C#N)c1 (centres undefined)	12-LOX inh inconclusive
CCS(=O)(=O)c1ccc(Cc2ccc(S(=O)(=O)CC)cc2)cc1	12-LOX inh 8.9µM (no result: S-ASM inh, CCT chaperon mod, Mm-Cpn inhibitor, PINK1 modulator, p53 reactivator)
COc1ccccc1OCCn1nnc2ccccc21	CCT chaperon mod -55, p53 reactivator inconclusive
CCNc1oc(/C=C/c2cccc(OC)c2)nc1C#N	12-LOX inh 44.7µM (no result: S-ASM inh, CCT chaperon mod, Mm-Cpn inhibitor, PINK1 modulator, p53 reactivator)
CC(=O)c1ccc(OCC(=O)NC2CCCCCC2)cc1	none
COc1ccc(CC(=O)OCC(=O)Nc2ncc(Cl)c(C)c2Cl)cc1	12-LOX inh 11.2µM
CC(Sc1ccc2nnc(-c3ccc(F)cc3)n2n1)C(=O)O (centres undefined)	12-LOX inh inconclusive
COc1cc(/C=C2\CC/C(=C\c3cc(OC)c(O)c(OC)c3)C2=O)cc(OC)c1O	12-LOX inh 20µM
O=C(CSc1ccccc1C(=O)O)Nc1ccc2c(c1)OCO2	12-LOX inh inconclusive
Cc1[nH]n(-c2ccccc2)c(=O)c1C=Nc1ccc2[nH]c(=O)[nH]c2c1	PINK1 modulator 35µM
Cc1cc(N/N=C/c2c[nH]c3ccccc23)c2ccccc2n1	none
COc1ccc(-c2nnc(SCC(=O)NC(C)c3ccccc3)o2)cc1 (centres undefined)	CCT chaperon mod -50.3
CC1(OC(=O)c2ccco2)C(=O)C=C2C=C(C3CC3)OC=C2C1=O (centres undefined)	12-LOX inh 44.7µM (no result: Mm-Cpn inhibitor, p53 reactivator)
Cc1cccc(Cn2c(NCCCN3CCOCC3)nc3c2c(=O)[nH]c(=O)n3C)c1	none (no result: S-ASM inh, CCT chaperon mod, Mm-Cpn inhibitor, PINK1 modulator, p53 reactivator)
CC(C)CN(C(=O)COC(=O)c1cc(=O)[nH]c2ccccc12)c1c(N)n(Cc2ccccc2)c(=O)[nH]c1=O	CCT chaperon mod -30 (no result: Mm-Cpn inhibitor, p53 reactivator)
COc1ccc2c(=O)c(-c3ccc(OC)c(OC)c3)c(C)oc2c1	none (no result: S-ASM inh, CCT chaperon mod, Mm-Cpn inhibitor, PINK1 modulator, p53 reactivator)
CCOCCCNC(=O)c1cn(CC)c2ccc(S(=O)(=O)N3CCC(C)CC3)cc2c1=O	none
Cn1c(N/N=C/c2cc3ccccc3nc2Cl)nc2ccccc21	PINK1 modulator 35µM

High-throughput results as filed in PubChem.
